In PubChem BioAssay (NCI):
Compounds without any hit were thinned out: in the full panel of roughly 79,000, 15% have a hit. Values without a mark were called inactive. The source made the active and inactive calls. Cut-off read from the data, not from the text of the source: active = growth inhibition above about 70%; inactive = the rest.

Experiments:
[1] = NCI Yeast Anticancer Drug Screen. Data for the rad50 strain (AID 155);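 note: 0% = growth of vehicle-only cultures of the same strain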; conditions: S. cerevisiae rad50 strain growth inhibition, stronger effect = higher value
How it was run: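 Yeast carrying a defined DNA repair defect were exposed to test compounds, and growth was compared with vehicle-treated controls to give percent inhibition.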

[2] = NCI Yeast Anticancer Drug Screen. Data for the mec2-1 strain (AID 157); conditions: S. cerevisiae mec2-1 strain, stronger effect = higher value
How it was run: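 Yeast mec2-1 mutant treated with compound. Readout: growth inhibition vs vehicle controls.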

[3] = NCI Yeast Anticancer Drug Screen. Data for the sgs1 mgt1 strain (AID 161);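 note: 0% = growth of cultures given vehicle only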; conditions: S. cerevisiae sgs1 mgt1 strain, stronger effect = higher value
How it was run: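 Inhibition of yeast growth, normalised to vehicle-treated controls, is reported for a strain bearing genetic alterations in DNA damage repair.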

[4] = NCI Yeast Anticancer Drug Screen. Data for the cln2 rad14 strain (AID 165);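 note: 0% = growth equal to vehicle treated cultures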; conditions: S. cerevisiae cln2 rad14 strain, stronger effect = higher value
How it was run: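 cln2 rad14 yeast strain; compound exposure; growth inhibition read vs vehicle controls.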

[5] = NCI Yeast Anticancer Drug Screen. Data for the bub3 strain (AID 167); conditions: S. cerevisiae bub3 mutant strain, stronger effect = higher value
How it was run: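 Compounds were applied to a genetically altered yeast strain carrying a cell-cycle control defect. Growth inhibition was scored against vehicle-treated controls.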

[6] = NCI Yeast Anticancer Drug Screen. Data for the mlh1 rad18 strain (AID 175); conditions: S. cerevisiae mlh1 rad18 strain growth inhibition, stronger effect = higher value
How it was run: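 Yeast w/ defined DNA-repair lesions; compound exposure; growth vs vehicle controls → % inhibition.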

[7] = at 5.0 µM (retest, dose inferred, filed as 0.5)
[8] = at 50.0 µM (retest, dose inferred, filed as 5.0)

Structure (SMILES) | growth inhibition [1, 7] | growth inhibition [1, 8] | growth inhibition ([1]; at 50.0 µM) | growth inhibition [2, 7] | growth inhibition [2, 8] | growth inhibition ([2]; at 50.0 µM) | growth inhibition [3, 7] | growth inhibition [3, 8] | growth inhibition ([3]; at 50.0 µM) | growth inhibition [4, 7] | growth inhibition [4, 8] | growth inhibition ([4]; at 50.0 µM) | growth inhibition [5, 7] | growth inhibition [5, 8] | growth inhibition ([5]; at 50.0 µM) | growth inhibition [6, 7] | growth inhibition [6, 8] | growth inhibition ([6]; at 50.0 µM)
O=C(CC(C[N+](=O)[O-])c1ccc2c(c1)OCO2)c1ccccc1 (configuration not stated) | 0% | -3% | -12.5% | 9% | 17% | 17.1% | -1% | -50% | 33.9% | 4% | 16% | 4.65% | 18% | 45% | 88.2% (active) | -4% | 9% | 45.1%
Cc1cc(N(CCC#N)CCC#N)ccc1/C(Sc1ccccc1)=C(\NC(=O)/C=C/c1ccccc1)C(=O)Sc1ccccc1 | 28% | 28% | 86.6% (active) | 21% | 21% | 90% (active) | 25% | 25% | 90.9% (active) | 17% | 17% | 64.5% | 21% | 21% | 87.2% (active) | 24% | 24% | 75.1% (active)
COC(=O)C1(Cc2ccc3c(c2)CCC3)Cc2ccc3c(c2C1O)CCC3 (configuration not stated) | -2% | 94% (active) | 94.6% (active) | -1% | 96% (active) | 94.3% (active) | 15% | 97% (active) | 89.9% (active) | -4% | 94% (active) | 85% (active) | -1% | 95% (active) | 93.7% (active) | 4% | 94% (active) | 85.3% (active)
CCOc1c(N=Nc2ccc(Cl)cc2)c(-c2ccccc2)nn1C(=S)S | 4% | 91% (active) | 95.3% (active) | 2% | 89% (active) | 95.6% (active) | 8% | 92% (active) | 92% (active) | 5% | 92% (active) | 91.5% (active) | 0% | 94% (active) | 92.8% (active) | 2% | 91% (active) | 94.4% (active)
Cc1cc([N+](=O)[O-])cc(C)[n+]1[O-] | 13% | 67% | 82.5% (active) | 0% | 12% | 50.1% | 17% | 80% (active) | 91.2% (active) | 3% | 53% | 44.8% | 0% | -14% | 6.55% | 20% | 60% | 84.2% (active)
CSC(SC)C(SC)SC | 1% | 98% (active) | 1.65% | 1% | 99% (active) | -5.4% | -4% | 99% (active) | 0.65% | 6% | 99% (active) | 16.6% | 0% | 99% (active) | -2.35% | -1% | 99% (active) | -1.15%
CC1(C)[C@@H]2CC[C@]1(C)[C@@H](OC(=O)CSC#N)C2 | 92% (active) | 99% (active) | 99.4% (active) | 74% (active) | 100% (active) | 99.6% (active) | 98% (active) | 100% (active) | 99.3% (active) | 24% | 99% (active) | 98.8% (active) | 95% (active) | 100% (active) | 99.6% (active) | 75% (active) | 99% (active) | 99.2% (active)
CCN=C(N)Nc1nc(-c2ccc(Cl)cc2)cs1 | 10% | 99% (active) | 98.8% (active) | 0% | 99% (active) | 96.8% (active) | 8% | 99% (active) | 91.8% (active) | 9% | 99% (active) | 76.3% (active) | 7% | 98% (active) | 96.3% (active) | 9% | 99% (active) | 96.8% (active)
Cc1cc(NC(=S)SCc2ccc(F)cc2)c([N+](=O)[O-])cc1C | 57% | 98% (active) | 98.7% (active) | 36% | 99% (active) | 98.8% (active) | 87% (active) | 99% (active) | 98.5% (active) | 19% | 97% (active) | 98.8% (active) | 48% | 92% (active) | 99% (active) | 94% (active) | 98% (active) | 99.1% (active)
